Measurements as given in PubChem BioAssay.
The source made the active and inactive calls.

Experiment: small-molecule microarray binders of probe aXIP, primary screen, biochemical, NeuroSMM set, 635/667 nm fluorescence (AID 1119);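 note: probe is the protein aXip251-270 applied at 1 µg/mL to compound-printed slides; binding of probe to printed compounds measured as 667 nm fluorescence plus signal to noise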
Details: higher = more signal, called active from +8 up or from −8 down

Composite Z-score, inactive:
C[C@@H]1ON(c2ccccc2)[C@H](c2ccccc2)[C@H]1C(=O)N1C(=O)OC[C@H]1Cc1ccccc1 0.477
COCCCNC(=O)[C@@H]1c2ccccc2C(=O)N(c2ccc(C)cn2)[C@H]1c1ccc(CO)cc1 0.567
CC(=O)NCCCC[C@@H]1NC(=O)[C@H]2C[C@@H](C(=O)NCCCCCN)[C@@H](c3cccc(OCCO)c3)N2C1=O -0.306
C=CCOC(=O)[C@@H]1[C@H]2C(=O)O[C@H](c3ccccc3)[C@H](c3ccccc3)N2[C@H](c2ccc(OCCOC(=O)[C@H]3C[C@H]4C(=O)N[C@@H](Cc5ccccc5)C(=O)N4[C@H]3c3cccc(OCCO)c3)cc2)[C@@]12C(=O)Nc1ccc(I)cc12 0.111
O=C(Nc1cc(Br)ccc1C(=O)NCc1cccc(O)c1)c1ccccc1 -0.0662
CC(C)CCC[C@@H](C)[C@H]1CC[C@@]2(C)C3=C(CC[C@]12C)[C@@]1(C)CC[C@H](OC(=O)C(C)(C)C)C(C)(C)C1CC3 (stereo not given in full) -0.598
COC(=O)[C@@]1(Cc2ccccc2)[C@H]2c3cc(C(=O)N(C)C)n(Cc4ccc(O)c(OC)c4)c3C[C@H]2CN1C(=O)c1ccccc1 0.403
CC(C)C[C@H]1NC(=O)[C@H](C)NC(=O)[C@@]23C(=O)N[C@@H](Cc4ccccc4)C2[C@H](C)[C@@]2(C)O[C@H]2C3/C=C/C/C=C\CNC1=O (stereo not given in full) -0.155
NCCCCCCNC(=O)[C@H]1C[C@H]2C(=O)N3CCC[C@H]3C(=O)N2[C@H]1c1ccc(O)cc1 2.61
COC(=O)C(CC#Cc1ccc2c(c1)[C@]1(C(=O)N2)[C@H](c2ccc(OCCO)cc2)N2[C@H](c3ccccc3)[C@H](c3ccccc3)OC(=O)[C@H]2[C@@H]1C(=O)O)C(=O)OC 0.419
O=C1O[C@H](c2ccccc2)[C@H](c2ccccc2)N2[C@H]1[C@@H](C(=O)N1CCN(c3ncccn3)CC1)[C@]1(C(=O)Nc3ccc(C#CCCO)cc31)[C@H]2c1ccc(OCCO)cc1 1.38
NC(=O)NCC#Cc1ccc2c(c1)[C@]1(C(=O)N2)[C@H](c2ccc(OCCO)cc2)N2[C@H](c3ccccc3)[C@H](c3ccccc3)OC(=O)[C@H]2[C@@H]1C(=O)N1CCCCCCC1 5.46
CN(C)C(=O)[C@@]1(CCS(=O)(=O)c2ccccc2)N=C(c2ccc(OCCCO)cc2)O[C@H]1c1ccccc1CN=[N+]=[N-] 0.24
COc1ccc(CCNC(=O)[C@@H]2c3ccccc3C(=O)N(Cc3ccccc3C(F)(F)F)[C@H]2c2ccc(CO)cc2)cc1 1.36
O=C1O[C@H](c2ccccc2)[C@H](c2ccccc2)N2[C@H]1[C@@H](C(=O)NC[C@H](O)c1ccccc1)[C@]1(C(=O)Nc3ccccc31)[C@H]2c1ccccc1OCCO 0.16
C=C(CCCC)/C(=C/C[C@H](OC(=O)c1ccncc1)c1ccc(CO)o1)c1cc(C(=O)OC)ccc1OC 0.243
CCCCCCCCCCC(O)C1C=CC2C(=O)NC(=O)C2N1Nc1ccccn1 (stereo not given) -0.118
COC(=O)[C@@]1(Cc2ccc(OC)cc2)[C@H]2c3cc(C(=O)N4CCCC4)n(Cc4ccc(C)o4)c3C[C@H]2CN1C(=O)c1ccccc1 -0.282
C=C(/C(=C/C[C@@H](OC(=O)c1ccncc1)c1cccc(OCCO)c1)c1cc(C(=O)OC)ccc1OC)C(C)C 0.25
CCOC(=O)C[C@H]1[C@H](OC(=O)Cc2ccc3c(c2)OCO3)[C@@H](NC(=O)c2ccccc2)c2cc(OCCCO)ccc2N1C(=O)c1ccccc1 0.713
CCCC=C(CCC)[C@@H](NS(=O)(=O)c1ccccc1)c1ccc(C(F)(F)F)cc1 0.35
C=C[C@H](C)[C@H](OC(=O)Nc1ccc(SC)cc1)c1ccc(O)c2ccccc12 -0.53
CC1(C)[C@@H]2CC(C(O)C3C=CC4C(=O)N(c5ccccc5)C(=O)C4N3Nc3ccccc3F)=C[C@@H]1C2 (stereo not given in full) 0.0252
COC(=O)c1ccc(OC)c(/C=C\CC(CCc2ccccc2)OC(=O)c2ccncc2)c1 (stereo not given) 0.302
O=C1C2C=CC(C(O)c3ccc(Br)cc3)N(Nc3ccccc3)C2C(=O)N1c1ccccc1 (stereo not given) -0.0127
COCCOC(=O)N1C(=O)[C@@]2(c3cc(C#Cc4ccc(OC)cc4)ccc31)[C@H](C(=O)N1CCc3cc(OC)c(OC)cc3C1)[C@H]1C(=O)O[C@H](c3ccccc3)[C@H](c3ccccc3)N1[C@@H]2c1ccc(OCCO)cc1 -0.527
C=CCC(OC(C)=O)[C@@H]1[C@@H](N(Cc2ccc(-c3cccc(C(F)(F)F)c3)o2)C(=O)c2cccc3ccccc23)c2cc(OCCCO)ccc2N1C(=O)c1ccc(-c2ccccc2)cc1 (stereo not given in full) -0.0505
CCCN1C(=O)[C@@]2(Cc3ccccc3)N=C(c3ccc(OCCCO)cc3)O[C@H]2c2ccccc21 0.72
O=C1c2ccccc2[C@](Cc2ccccc2I)(C(=O)NCC(F)(F)F)[C@H](c2ccc(CO)cc2)N1Cc1ccccc1 0.341
COc1ccc([Si](C)(C)[C@@H]2[C@@H](CC(=O)N(CCO)Cc3ccccc3)O[C@]3(C(=O)N(C)c4c(Br)cc(C)cc43)[C@H]2C)cc1 0.0128
CCOC(=O)C[C@H]1[C@H](OC(=O)Cc2ccc3c(c2)OCO3)[C@@H](NC(=O)c2ccccc2)c2cc(OCCCO)ccc2N1C(=O)c1ccc2ccccc2n1 0.375
COC(=O)[C@]1(Cc2ccccc2CN=[N+]=[N-])N=C(c2ccc(OCCCO)cc2)O[C@@H]1c1ccccc1 0.667
CN(C)CCCC[C@@H]1NC(=O)[C@H]2C[C@@H](C(=O)NCCCCCCNC(=O)CS)[C@@H](c3ccc(O)cc3)N2C1=O -0.131
O=C(O)[C@]1(CCS(=O)(=O)c2ccccc2)N=C(c2ccc(OCCCO)cc2)O[C@@H]1c1ccccc1 0.207
C=CCC(OC(C)=O)[C@@H]1[C@@H](N(Cc2cccc3ccccc23)C(=O)c2ccc(C)cc2)c2cc(OCCCO)ccc2N1C(=O)c1ccc2ccccc2c1 (stereo not given in full) 0.0941
